Laboratory results published in PubChem BioAssay AID1159580 (chemical genetic matrix, 2015).
Several values for one entry are separate records, joined by “and”; a condition that tells them apart may be missing. Equal values may be shown once. Out of some 5,500 compounds screened, about 2,000 (36%) were called active. About 18% were inconclusive and are not listed. Cut-off read from the data, not from the text of the source: active = normalized growth mostly below about 0.91 (no sharp cut-off); inconclusive = no clear call, values can overlap the other calls; inactive = mostly above about 0.92. This is one part of the list.

Assay: chemical genetic growth profiling, strain panel (AID 1159580);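 note: tested at 20 µM; growth read once vehicle control cultures reached saturation at 30 °C; 1 = growth at the plate median or of vehicle wells; lower values mean less growth of the strain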
Settings: S. cerevisiae deletion strains, growth OD

Measured: normalized growth

C[C@@H]1CC[C@@]23CCC4(C)[C@@](C=CC5[C@@]6(C)CC[C@H](O)C(C)(C)C6CC[C@]54C)(OC2=O)C3[C@H]1C (some centres not stated)
inactive: locus YAL021C, strain ccr4, hits give low values 0.999 | locus YAL026C, strain drs2, hits give low values 1.01 | locus YAL030W, strain snc1, hits give low values 1 | locus YBL061C, strain skt5, hits give low values 1.06 | locus YBR009C, strain hhf1, hits give low values 1 | locus YBR021W, strain FUR4, hits give low values 0.999 | locus YBR023C, strain chs3, hits give low values 1.02 | locus YBR171W, strain sec66, hits give low values 1 | locus YBR229C, strain ROT2, hits give low values 1 | locus YBR231C, strain swc5, hits give low values 1.09 | locus YCL011C, strain gbp2, hits give low values 1 | locus YCL016C, strain dcc1, hits give low values 1.08 | locus YCL029C, strain bik1, hits give low values 1.02 | locus YCL061C, strain MRC1, hits give low values 0.991 | locus YCL069W, strain vba3, hits give low values 1.01 | locus YCR088W, strain abp1, hits give low values 1 | locus YDL005C, strain med2, hits give low values 1.01 | locus YDL035C, strain GPR1, hits give low values 1 | locus YDL040C, strain nat1, hits give low values 1.06 | locus YDL074C, strain BRE1, hits give low values 1.04 | locus YDL101C, strain DUN1, hits give low values 1.02 | locus YDL134C, strain PPH21, hits give low values 1.03 | locus YDL185W, strain tfp1, hits give low values 1.01 | locus YDL192W, strain arf1, hits give low values 1.05 | locus YDR001C, strain nth1, hits give low values 1.01 | locus YDR069C, strain doa4, hits give low values 0.985 | locus YDR101C, strain arx1, hits give low values 1.03 | locus YDR159W, strain sac3, hits give low values 1.1 | locus YDR162C, strain NBP2, hits give low values 1.04 | locus YDR195W, strain ref2 0.955 | locus YDR297W, strain sur2, hits give low values 1 | locus YDR318W, strain mcm21, hits give low values 1.01 | locus YDR334W, strain swr1, hits give low values 1 | locus YDR335W, strain msn5, hits give low values 1.01 | locus YDR388W, hits give low values 1.01 | locus YDR392W, strain spt3, hits give low values 1.02 | locus YDR502C, strain sam2, hits give low values 1 | locus YEL003W, strain gim4, hits give low values 0.99 | locus YEL037C, strain rad23, hits give low values 1.04 | locus YEL061C, strain CIN8 (second series), hits give low values 1 | locus YEL061C, strain CIN8, hits give low values 1.02 | locus YER015W, strain faa2, hits give low values 1 | locus YER110C, hits give low values 0.995 | locus YER111C, strain swi4, hits give low values 1.04 | locus YER155C, strain BEM2 (second series), hits give low values 0.967 | locus YER155C, strain BEM2, hits give low values 1.03 | locus YER167W, strain BCK2, hits give low values 1.01 | locus YFR010W, strain ubp6, hits give low values 1.02 | locus YGL078C, strain dbp3, hits give low values 1 | locus YGL086W, strain mad1, hits give low values 1.02 | locus YGL167C, strain pmr1, hits give low values 1.02 | locus YGL173C, strain kem1, hits give low values 0.991 | locus YGL227W, strain vid30, hits give low values 1 | locus YGL240W, strain doc1, hits give low values 0.99 | locus YGL248W, strain PDE1, hits give low values 1.03 | locus YGL253W, strain hxk2, hits give low values 1.03 | locus YGR078C, strain PAC10, hits give low values 1.03 | locus YGR135W, strain pre9, hits give low values 0.993 | locus YGR229C, strain SMI1, hits give low values 1.08 | locus YGR252W, strain gcn5, hits give low values 1.07 | locus YHR013C, strain ard1, hits give low values 1.06 | locus YHR027C, strain rpn1, hits give low values 1.01 | locus YHR030C, strain SLT2, hits give low values 1.03 and 1.01 | locus YHR079C, strain IRE1 (second series), hits give low values 0.998 | locus YHR079C, strain IRE1, hits give low values 0.999 | locus YHR129C, strain ARP1, hits give low values 1.03 | locus YHR142W, strain chs7, hits give low values 1.06 | locus YHR200W, strain rpn10, hits give low values 0.988 | locus YIL066C, strain RNR3, hits give low values 1.04 | locus YIL073C, strain SPO22, hits give low values 1.05 | locus YIL125W, strain kgd1, hits give low values 0.992 | locus YJL092W, strain hpr5, hits give low values 1.01 | locus YJL095W, strain BCK1 (second series), hits give low values 1.03 | locus YJL095W, strain BCK1, hits give low values 1.06 and 1.01 | locus YJL115W, strain asf1, hits give low values 1.03 | locus YJL129C, strain trk1, hits give low values 1.03 | locus YJL134W, strain LCB3, hits give low values 1.02 | locus YJL154C, strain vps35, hits give low values 1 | locus YJL164C, strain tpk1, hits give low values 1.01 | locus YJL166W, strain qcr8, hits give low values 1.01 | locus YJL187C, strain SWE1 (second series), hits give low values 1.01 | locus YJL187C, strain SWE1, hits give low values 0.996
active: locus YBR279W, strain paf1, hits give low values 1.09 [resistant] | locus YDR137W, strain rgp1, hits give low values 1.16 [resistant] | locus YER016W, strain bim1, hits give low values 1.17 [resistant] | locus YHR094C, strain hxt1, hits give low values 1.14 [resistant] | locus YIR030C, strain dcg1, hits give low values 1.18 [resistant]
